In PubChem BioAssay:
The source made the active and inactive calls.

Test: S. cerevisiae RM11-1a growth modifiers, primary screen, strain RM11-1a, OD600, basal, 24 h (AID 1177);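 also: cultures grown under basal conditions with no added stressor; test concentration not given here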
Conditions: OD600, 24 h, higher = more signal, called active from +8 up or from −8 down

z-score, inactive:
COCCOC(=O)N1C(=O)[C@@]2(c3cc(C#CCNC(N)=O)ccc31)[C@H](C(=O)N1CCc3cc(OC)c(OC)cc3C1)[C@H]1C(=O)O[C@H](c3ccccc3)[C@H](c3ccccc3)N1[C@@H]2c1ccc(OCCO)cc1 2.97
CCOC(=O)C1=CC[C@@H](c2ccccc2)N(S(=O)(=O)c2ccc(C)cc2)[C@H]1C(=O)OCC 0.482
O=C(CS)NCCCCCCNC(=O)[C@@H]1C[C@@H]2C(=O)N3CCC[C@H]3C(=O)N2[C@@H]1c1ccc(O)cc1 1.24
CCOC(=O)C1=CCC(c2ccc([N+](=O)[O-])cc2)N(S(=O)(=O)c2ccc(C)cc2)C1 (stereo unspecified) 2.42
COCCOC(=O)N1C(=O)[C@@]2(c3cc(C#CCNC(N)=O)ccc31)[C@H](c1ccc(O)cc1)N1[C@H](c3ccccc3)[C@H](c3ccccc3)OC(=O)[C@H]1[C@@H]2C(=O)Nc1nc2ccccc2s1 -2.47
O=c1cccc(CCc2ccccc2)o1 -0.259
O=C1N(CCS(=O)(=O)c2ccccc2)Cc2ccccc2[C@H]2OC(c3ccc(OCCCO)cc3)=N[C@@]12CCS(=O)(=O)c1ccccc1 3.07
CN(C)C(=O)[C@@]1(CCC(=O)OC(C)(C)C)N=C(c2ccc(OCCCO)cc2)O[C@H]1c1ccccc1 -0.346
O=C1C2C=CC(C(O)c3ccc(-c4ccccc4)s3)N(n3cnnc3)C2C(=O)N1Cc1ccccc1 (stereo unspecified) 0.766
CC(C)C(O)C1C=CC2C(=O)N(c3ccccc3)C(=O)C2N1Nc1ccc(C#N)cc1 (stereo unspecified) -0.0111
COC(=O)c1ccc(C(O)C2C=CC3C(=O)N(C)C(=O)C3N2NC(=O)OC(C)(C)C)o1 (stereo unspecified) 0.402
CCOC(=O)C1=C[C@@H](CC)N(S(=O)(=O)c2ccc(C)cc2)[C@H]1c1ccccc1 0.501
COC(=O)[C@@]1(Cc2ccccc2)[C@H]2c3cc(C(=O)N(C)C)n(Cc4c(-c5ccccc5)noc4C)c3C[C@H]2CN1C(=O)c1ccccc1 0.337
COCCOC(=O)N1C(=O)[C@@]2(c3cc(C#CCNC(N)=O)ccc31)[C@H](c1ccccc1OCCO)N1[C@H](c3ccccc3)[C@H](c3ccccc3)OC(=O)[C@H]1[C@@H]2C(N)=O 2.64
CC(C)N1C(=O)[C@@]2(c3ccc([N+](=O)[O-])cc3)CC(=O)N(CC34CC5CC(CC(C5)C3)C4)[C@@H]2c2ccc(CO)cc21 0.156
CC(=O)NCCCC[C@@H]1NC(=O)[C@@H]2C[C@H](C(=O)NCCCCN(C)C)[C@H](c3ccc(O)cc3)N2C1=O 0.037
Cc1ccccc1C(O)C1C=CC2C(=O)N(C)C(=O)C2N1N1CCCCC1 (stereo unspecified) -0.252
CCOC(=O)C[C@H]1[C@H](OC(=O)c2ccc(C(=O)c3ccccc3)cc2)[C@@H](NC(=O)C2CCCCC2)c2cc(OCCCO)ccc2N1C(=O)c1ccccc1 -0.3
COc1ccc([Si](C)(C)[C@@H]2[C@@H](CC(=O)N3CCC[C@H]3CO)O[C@]3(C(=O)N(C)c4c(Br)cc(C)cc43)[C@H]2C)cc1 -1
COC(=O)[C@@]1(Cc2ccc(F)cc2)[C@H]2c3cc(C(=O)N4CCCC4)n(Cc4cccc5ccccc45)c3C[C@H]2CN1C(=O)c1ccccc1 0.0161
C=CC(COC(C)=O)NS(=O)(=O)c1ccc(Br)cc1 (stereo unspecified) -0.406
CC(C)(C)OC(=O)CC[C@@]1(C(=O)O)N=C(c2ccc(OCCCO)cc2)O[C@@H]1c1ccccc1N=[N+]=[N-] 0.0589
CCOC(=O)C1=CCC(c2ccc(C#N)cc2)N(S(=O)(=O)c2ccc(C)cc2)C1 (stereo unspecified) 0.906
O=C1OCCC=C[C@H]2OC34C=CCN(Cc5ccccc5)C(=O)[C@H]3N(CCCO)C(=O)[C@@H]4C12 (stereo partly specified) -0.0921
O=C1OCC=C[C@H]2OC34C=CCN(c5ccc(Cl)cc5)C(=O)[C@H]3N(CCCCCCO)C(=O)[C@@H]4[C@@H]12 (stereo partly specified) -0.146
COC(=O)C(CC#Cc1ccc2c(c1)[C@]1(C(=O)N2)[C@H](c2ccc(OCCO)cc2)N2[C@H](c3ccccc3)[C@H](c3ccccc3)OC(=O)[C@H]2[C@@H]1C(=O)NC[C@H](O)c1ccccc1)C(=O)OC 3.39
